About 83,000 compounds went through this panel and 20% of them were active in at least one assay; those are over-represented in the sample as a whole.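 Negative percent growth values reflect cell death: -40 means 40% of the cells present at the start died, and -100 means all died.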 Activity calls are given as the source filed them.
What follows are compounds tested on U251 CNS (assay: NCI-60 one-dose screen, 48 h (100 = growth as untreated, 0 = no growth, -100 = all killed)). Conditions: 10 µM unless noted.
Protocol: Growth inhibition of the U251 human tumor cell line is measured as a screen for anti-cancer activity. Cells are grown in 96 well plates and exposed to the test compound for 48 hours. Compounds are tested at a single concentration, which is 10^-5 M for most compounds. The reported endpoint is percent growth (GI% or GIPRCNT), where numbers from 0 - 100% represent growth inhibition, and numbers from -100% - 0 represent cell death. For example, a value of 40 represents 60% growth inhibition. A value of 0 means no net growth occurred over the course of the experiment. A value of -40 indicates 40% of cells at the beginning of the experiment died by the end of the experiment. A value of -100 means all cells are dead at the end of the experiment.
NCI-60 Human Tumor Cell Lines Screen was performed using the standard one-dose NCI protocol, which is described in more detail at https://dtp.cancer.gov/discovery_development/nci-60/default.htm.
Compounds with GIPRCNT values below 10 were considered active. Activity score was based on GIPRCNT using the following formula: […]
Score is 0 for GIPRCNT values of 100 or above, 50 for GIPRCNT values of 0, and 100 for GIPRCNT values of -100.
In the case of Clc1ccc(SSC(Cl)(Cl)Cl)cc1, the growth is reported as 98.6% (inactive). In the case of CC(N)Cc1ccc(O)cc1 (stereo not given), the growth is reported as 106% (inactive). With CCCCCCCC(=O)OCC/C=C/C1OC1C1OC(=O)/C=C\C=C\c2nc(oc2C)/C=C(/C)CCC2OC2C1OC(=O)NC(C)=O (stereo not given) the growth was -34.3% (active). In the case of [N-]=[N+]=NC(C(=O)O)c1ccccc1 (stereo not given), the growth is reported as 104% (inactive). COC(=O)C(=[N+]=[N-])C(=O)OC was tested, and the growth was 104% (inactive). COP(=S)(OC)Oc1ccc(SC)c(C)c1 was tested, and the growth was 100% (inactive). With CN(C)P1(N(C)C)=NP(N(C)C)(N(C)C)=NP(N(C)C)(N(C)C)=N1 the growth was 97.9% (inactive). For CO[C@@H]1[C@H](OC(=O)NC(=O)CCl)CC[C@]2(CO2)[C@H]1[C@@]1(C)O[C@@H]1CC=C(C)C, the growth was 5.86% (active). With CCCCN(CCCC)CC(O)c1ccccc1 (stereo not given) the growth was 100% (inactive). In the case of O=S(=O)(F)c1ncnc2nc[nH]c12, the growth is reported as 98.5% (inactive). For O=C(O)C1[O][Sb][O]C1C(=O)O (stereo not given), the growth was 102% (inactive). O=C(CI)Nc1ccc(Br)cc1 was tested, and the growth was -18.8% (active). With O=S(=O)(O)c1ccc(-c2ccc([As](=O)(O)O)cc2)cc1 the growth was 95.6% (inactive). CC1(C)N=C(N)N=C(N)N1c1ccc(CCCCc2ccc(Cl)cc2S(=O)(=O)F)c(Cl)c1 was tested, and the growth was 15.3% (inactive). For C=C=[CH][Sn]([c]1ccccc1)([c]1ccccc1)[c]1ccccc1, the growth was -75.6% (active). For O=C(NCc1ccc([N+](=O)[O-])cc1)Nc1ccc(S(=O)(=O)F)cc1, the growth was 85.7% (inactive). With C=CCN1C(=O)C(CC)(CCC(C)C)C(=O)NC1=S (stereo not given) the growth was 97.3% (inactive). In the case of COc1cc(NCCCCCN=C(N)N)c2ncccc2c1, the growth is reported as 28.1% (inactive). With O=C(O)c1[nH]c(=O)[nH]c(=O)c1F the growth was 87.2% (inactive). In the case of O1[As]2O[As]3O[As]1O[As](O2)O3, the growth is reported as -69.2% (active). O=C1NC(=S)NC(=O)C1=Cc1ccccc1 was tested, and the growth was 103% (inactive). For COC1=CC(=O)OC(CCc2ccc3c(c2)OCO3)C1 (stereo not given), the growth was 89% (inactive). Cc1cc(NC(=O)/C=C/c2ccc([N+](=O)[O-])cc2)ccc1S(=O)(=O)F was tested, and the growth was 102% (inactive). For CC(=O)[O][Hg][c]1nc2c(c(=O)n(C)c(=O)n2C)n1C, the growth was 88.3% (inactive). For C[C@@H]1CC[C@@H]2[C@@H]1[C@H](OC(=O)/C=C/C1CCCCC1)[C@]1(C3CCCCC3)C[C@@H](OC(=O)CO)[C@@]2(C)O1, the growth was 60.2% (inactive). CC1CC=CCC12C(=O)NC(=S)NC2=O (stereo not given) was tested, and the growth was 94.9% (inactive). For c1ccc2nc(OCCN3CC3)ccc2c1, the growth was 85.1% (inactive). With CCOc1cc(/C=N\Nc2nnc(C)n2N)c(C)cc1N(CCCl)CCCl the growth was 14.4% (inactive). In the case of CN1CCN(C(=O)COc2ccc(/C=C3\CC4C5CC=C6CC(Cl)CCC6(C)C5CCC4(C)C3=O)cc2)CC1 (stereo not given), the growth is reported as 34.1% (inactive). CC1=C(SCCC(=O)OCC(=O)NCCC[Te]c2ccccc2)C(=O)c2ccccc2C1=O was tested, and the growth was -5.81% (active). With CCOc1c(Cl)cc(CNC(C)C(O)c2ccccc2)cc1OC (stereo not given) the growth was 34.3% (inactive). For CC(C)C1c2ccc(O)cc2Oc2nc(N)c(C#N)c(N)c21 (stereo not given), the growth was 95.8% (inactive). With CCOC(=O)Nc1cc(Cl)c([N+](=O)[O-])c(NC(=O)OCC)n1 the growth was 102% (inactive). In the case of Nc1ccc([N+](=O)[O-])c2c1Oc1ccccc1O2, the growth is reported as 90.2% (inactive). For O=C(CCl)NCNC(=O)CCl, the growth was 87.9% (inactive). With Cc1cc([N+](=O)[O-])c(Cl)cc1NS(=O)(=O)c1ccccc1 the growth was 80.9% (inactive). With C1CNC2CCCC2C1 (stereo not given) the growth was 105% (inactive). For CCC(/C=C(C)/C=C/C(=O)c1c(O)c(-c2ccc(O)cc2)c[nH]c1=O)CO (stereo not given), the growth was 67.6% (inactive). With O=C1NC(=O)C(=Cc2cn(Cc3ccccc3)c3ccccc23)C(=O)N1 the growth was 84.1% (inactive). CC(=O)C1C(=O)N(C)C(=O)N(C)C1=O was tested, and the growth was 96.1% (inactive).

Reference: PubChem BioAssay (NCI)
